Measured values: PubChem BioAssay (NCI)
About 83,000 compounds went through this panel and 20% of them were active in at least one assay; those are over-represented in the sample as a whole.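 Activity criterion: percent growth below 10, measured after cells in 96-well plates were exposed to a single compound concentration for 48 hours.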 Values without a mark were called inactive. The source made the active and inactive calls.

tested on: SF-295 CNS; assay: NCI-60 one-dose screen, 48 h (100 = growth as untreated, 0 = no growth, -100 = all killed); details: 10 µM unless noted

Going from `COc1cc(-c2csc(NC(=O)Nc3ccc(Cl)cc3)n2)cc(OC)c1OC` to `CCOC(=O)c1ccc(Nc2ncnc3ccc(NC(=O)c4ccccc4)cc23)cc1`, the growth rises from 18% to 95.3%.

For `N#CCNc1ccc(C(=O)O)cc1`, the growth was 104%.

In the case of `COC(=O)/C=C/c1cc(OC(C)=O)c2c(c1)C(C(=O)OC)C(c1ccc(OC(C)=O)c(OC(C)=O)c1)O2` (centres undefined), the growth is reported as 3.13% (active).

tested on: SF-539 CNS; assay: as above; details: 10 µM unless noted

Going from `O=C1CC(c2ccc(O)c(O)c2)Oc2cc(O)c([C@@H]3O[C@H](CO)[C@@H](O)[C@H](O)[C@H]3O)c(O)c21` (some centres undefined) to `C=C1C(=O)O[C@H]2[C@H]1CC/C(COC(=O)Nc1nc3ccccc3[nH]1)=C\CC[C@@]1(C)O[C@@H]21`, the growth falls from 100% to 61.1%.

First: O=C(NCc1ccccc1)c1ccc2c(c1)NC(=O)[C@@H]1CCCN21
Second: O=c1c2ccccc2n(CC(O)CN2CCCC2)c2c(Br)cccc12 (centres undefined)
The growth of the first is higher: 105% for the first, 94.9% for the second.

Compared with `CSc1cccc(NC(=O)Nc2nc3c(C)cccc3s2)c1`, `Cc1cnc(-c2ccc(-c3ccc(NC(=O)Nc4c(F)cc(F)cc4F)cc3F)c3c2C(=O)NC3)[nH]1` is lower in growth: 89.3% for the first, 56.1% for the second.

First: COC(=O)[C@]1(C)CCC[C@]2(C)[C@H]3C[C@H]4C(C(C)C)=C[C@]3(CC[C@H]21)[C@@H]1C(=O)N(CCC#N)C(=O)[C@@H]14
Second: C=C(C)[C@@H]1CC[C@]2(C(=O)n3ccnc3)CC[C@]3(C)[C@H](CC[C@@H]4[C@@]5(C)CCCNC(C)(C)[C@@H]5CC[C@]43C)[C@@H]12
The growth of the first is higher: 98% for the first, 24.6% for the second.

Going from `CC1=C(CCCOC(=O)NCCCl)C2=C(C)C3(CC3)[C@@](C)(O)C(=O)C2=C1` to `CCOC(=O)c1sc(/N=C2\NC(=O)/C(=C/c3ccc(N4CCN(C)CC4)cc3)S2)nc1C`, the growth rises from 42.6% to 100%.

Going from `COc1ccc2[nH]c(-c3ccccc3)c(C=C(C#N)C#N)c2c1` to `CN(C)C(CNc1oc(-c2cccc3ccccc23)nc1C#N)c1ccco1` (centres undefined), the growth rises from 14% to 102%.

First: Cc1nn(-c2ccc(-c3ccc(OC(F)(F)F)cc3)cc2)c2nc(-c3ccccc3)nc(N)c12
Second: Cc1cc(NC(=O)CNc2nc(Oc3ccc(F)cc3)nc(-c3ccc(F)cc3)n2)ccc1Cl
The growth of the first is lower: 100% for the first, 109% for the second.

Going from `O=S(=O)(O)c1ccc(N=NSc2ccc3ccccc3c2)cc1` to `CS(=O)(=O)O[C@@H]1C(=O)N(c2cc3c4ccccc4ccc3c3ccccc23)[C@H]1c1ccc(F)cn1`, the growth falls from 100% to 15.7%.

Compared with `CC(C)(C)c1nn(-c2ccccc2)c2c1COCN2Cc1ccc(Cl)cc1`, `CC(C)(C)CC(C)(C)Cc1ccc(OCCOCC[N+](C)(C)Cc2ccccc2)cc1` is lower in growth: 83.6% for the first, 30.9% for the second.

First: CC(=O)c1cc2c(N)c(C(=O)Nc3ccccn3)sc2nc1C
Second: COc1ccc(Nc2cc(NC(=O)CNc3cc(OC)c(Cl)c(OC)c3Cl)ncn2)cc1
The growth of the first is higher: 84.9% for the first, 82% for the second.

Going from `O=C(/C(=C/c1ccc([N+](=O)[O-])cc1)SCc1ccc(F)cc1)c1ccc(Cl)cc1` to `Cc1cnc(SCc2ccc(Cl)cc2Cl)nc1Nc1ccc(Cl)c(Cl)c1`, the growth rises from 94.6% to 105%.

Compared with `Nc1n[nH]c2cccc(C#Cc3cccc(NC(=O)c4cc(N5CCOCC5)cc(C(F)(F)F)c4)c3)c12`, `COc1cc(C2=NN(C(C)=O)C(c3cccc(Nc4ccnc5cc(C(F)(F)F)ccc45)c3)C2)cc(OC)c1OC` (centres undefined) is higher in growth: 24.6% for the first, 76.6% for the second.

Compared with `CCOCc1cc(C(C)(C)C)ccc1O`, `O=C1CCc2ccccc2N1` is higher in growth: 103% for the first, 105% for the second.

First: C=C(C)[C@@H]1CC[C@]2(C(=O)O)CC[C@]3(C)[C@H](CC[C@@H]4[C@@]5(C)C[C@@H](CC#Cc6ccccc6C)C(=O)C(C)(C)[C@@H]5CC[C@]43C)[C@@H]12
Second: Clc1ccc2c(NCCCNC3CCCCC3)ccnc2c1
The growth of the first is lower: 36% for the first, 101% for the second.

In the case of `CCc1ccc(OCc2ccccc2C(=O)Nc2ccc3nc(C)cc(N)c3c2)cc1`, the growth is reported as -97.5% (active).

`c1cc(CNC23CC4CC(CC(C4)C2)C3)cc(C[N+](Cc2cccc(CNC34CC5CC(CC(C5)C3)C4)c2)(Cc2cccc(CNC34CC5CC(CC(C5)C3)C4)c2)Cc2cccc(CNC34CC5CC(CC(C5)C3)C4)c2)c1` (centres undefined) was tested, and the growth was 16.9% [42 µM].
